Experiment [1] can be described thus: NCI Yeast Anticancer Drug Screen. Data for the rad50 strain (AID 155).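 Further: 0% = growth of vehicle-only cultures of the same strain.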 As to conditions: S. cerevisiae rad50 strain growth inhibition, stronger effect = higher value. In outline: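 Compounds were tested on a yeast strain with an engineered DNA damage repair alteration; the reported value is growth inhibition normalised to vehicle treatment.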
Experiment [2] is described as follows: NCI Yeast Anticancer Drug Screen. Data for the mec2-1 strain (AID 157). The note with it: S. cerevisiae mec2-1 strain, stronger effect = higher value. In outline:
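Readout is yeast growth inhibition, normalised to vehicle-treated controls, in the mec2-1 strain exposed to compound.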

The nature of experiment [3]: NCI Yeast Anticancer Drug Screen. Data for the sgs1 mgt1 strain (AID 161).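 Further: 0% = growth of cultures given vehicle only.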 As to conditions: S. cerevisiae sgs1 mgt1 strain, stronger effect = higher value. The method, boiled down:
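Yeast cells carrying a defined DNA-repair defect were exposed to test compounds. Growth inhibition was measured relative to vehicle-treated controls.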

Experiment [4] can be described thus: NCI Yeast Anticancer Drug Screen. Data for the cln2 rad14 strain (AID 165).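 Further: 0% = growth equal to vehicle treated cultures.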 The note with it: S. cerevisiae cln2 rad14 strain, stronger effect = higher value. In outline: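 Relative to vehicle controls, growth inhibition of compound-treated cln2 rad14 yeast was recorded.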
Experiment [5] in a line: NCI Yeast Anticancer Drug Screen. Data for the bub3 strain (AID 167). As to conditions: S. cerevisiae bub3 mutant strain, stronger effect = higher value. In outline:
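Growth of a checkpoint-deficient yeast mutant is measured after compound exposure. Values represent inhibition relative to vehicle.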

Experiment [6] is described as follows: NCI Yeast Anticancer Drug Screen. Data for the mlh1 rad18 strain (AID 175). As to conditions: S. cerevisiae mlh1 rad18 strain growth inhibition, stronger effect = higher value. In outline: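 Test agents were incubated with a yeast strain of defined genotype (DNA damage repair defect). Inhibition of growth was derived by comparison with vehicle-exposed cultures.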
Setting [7] is: at 5.0 µM (retest, dose inferred, filed as 0.5).
The mark [8] stands for this setting: at 50.0 µM (retest, dose inferred, filed as 5.0).

Each structure is given as a SMILES string. This is part of a sample that, as a whole, favours compounds with a hit. Of some 79,000 tested, about 15% had one in any assay. Values without a mark were called inactive. Calls of active or inactive are those of the source. No stated cut-off is given here; in the data, active means growth inhibition above about 70%; inactive means the rest.

Consider `Oc1ccccc1N=Cc1ccccc1`, for which the growth inhibition is 23% in experiment [1] (setting [7]); 75% (active) in experiment [1] (setting [8]); 61% in experiment [1] (at 50.0 µM); 13% in experiment [2] (setting [7]); 35% in experiment [2] (setting [8]); 44.2% in experiment [2] (at 50.0 µM). Also, the growth inhibition is 21% in experiment [3] (setting [7]); 29% in experiment [3] (setting [8]); 60.6% in experiment [3] (at 50.0 µM); 12% in experiment [4] (setting [7]); 45% in experiment [4] (setting [8]); 19.5% in experiment [4] (at 50.0 µM). The growth inhibition in experiment [5] (setting [7]) was 56%; in experiment [5] (setting [8]) it was 86% (active); in experiment [5] (at 50.0 µM), 77.5% (active); in experiment [6] (setting [7]) it was 41%; in experiment [6] (setting [8]), 81% (active); in experiment [6] (at 50.0 µM) it was 72.5% (active).

Regarding `COC(=O)c1nc(=S)[nH]c(C(=O)OC)c1C(=O)c1ccc(Cl)c(Cl)c1`, the growth inhibition in experiment [1] (setting [7]) was -8%; in experiment [1] (setting [8]), 98% (active); in experiment [1] (at 50.0 µM) it was 99.5% (active); in experiment [2] (setting [7]) it was -1%; in experiment [2] (setting [8]), 98% (active); in experiment [2] (at 50.0 µM), 99% (active). Besides, the growth inhibition is 7% in experiment [3] (setting [7]); 98% (active) in experiment [3] (setting [8]); 99.3% (active) in experiment [3] (at 50.0 µM); 4% in experiment [4] (setting [7]); 95% (active) in experiment [4] (setting [8]); 98.5% (active) in experiment [4] (at 50.0 µM). Further, the growth inhibition in experiment [5] (setting [7]) is 0%; in experiment [5] (setting [8]), 98% (active); in experiment [5] (at 50.0 µM), 98.2% (active); in experiment [6] (setting [7]) it was 11%; in experiment [6] (setting [8]), 99% (active); in experiment [6] (at 50.0 µM), 99.2% (active).

For `O=[N+]([O-])c1cc(-c2ccccc2)c(O)c([N+](=O)[O-])c1`, the growth inhibition in experiment [1] (setting [7]) was 31%; in experiment [1] (setting [8]), 78% (active); in experiment [1] (at 50.0 µM), 93.8% (active); in experiment [2] (setting [7]), 22%; in experiment [2] (setting [8]), 60%; in experiment [2] (at 50.0 µM), 88.8% (active). In addition, the growth inhibition in experiment [3] (setting [7]) was 27%; in experiment [3] (setting [8]), 71% (active); in experiment [3] (at 50.0 µM), 85.8% (active); in experiment [4] (setting [7]) it was 27%; in experiment [4] (setting [8]), 51%; in experiment [4] (at 50.0 µM) it was 74.8% (active). The growth inhibition in experiment [5] (setting [7]) was 17%; in experiment [5] (setting [8]) it was 55%; in experiment [5] (at 50.0 µM) it was 89.4% (active); in experiment [6] (setting [7]), 31%; in experiment [6] (setting [8]) it was 67%; in experiment [6] (at 50.0 µM) it was 92.8% (active).

For `O=C/C=C/c1ccc([N+](=O)[O-])cc1`, the growth inhibition in experiment [1] (setting [7]) was 24%; in experiment [1] (setting [8]), 98% (active); in experiment [1] (at 50.0 µM), 80.4% (active); in experiment [2] (setting [7]) it was 49%; in experiment [2] (setting [8]) it was 100% (active); in experiment [2] (at 50.0 µM), 83.5% (active). Also, the growth inhibition is 18% in experiment [3] (setting [7]); 98% (active) in experiment [3] (setting [8]); 95.5% (active) in experiment [3] (at 50.0 µM); 8% in experiment [4] (setting [7]); 98% (active) in experiment [4] (setting [8]); 46.7% in experiment [4] (at 50.0 µM). The growth inhibition in experiment [5] (setting [7]) is 17%; in experiment [5] (setting [8]), 99% (active); in experiment [5] (at 50.0 µM), 95.3% (active); in experiment [6] (setting [7]), 72% (active); in experiment [6] (setting [8]), 99% (active); in experiment [6] (at 50.0 µM), 90.5% (active).

For `Cc1cc(Br)c2nsnc2c1[N+](=O)[O-]`, the growth inhibition in experiment [1] (setting [7]) was 33%; in experiment [1] (setting [8]), 94% (active); in experiment [1] (at 50.0 µM), 54.4%; in experiment [2] (setting [7]), 43%; in experiment [2] (setting [8]) it was 97% (active); in experiment [2] (at 50.0 µM), 78.5% (active). Also, the growth inhibition in experiment [3] (setting [7]) was 30%; in experiment [3] (setting [8]), 85% (active); in experiment [3] (at 50.0 µM), 80.8% (active); in experiment [4] (setting [7]), 32%; in experiment [4] (setting [8]) it was 88% (active); in experiment [4] (at 50.0 µM), 71.2% (active). Also, the growth inhibition in experiment [5] (setting [7]) was 20%; in experiment [5] (setting [8]), 87% (active); in experiment [5] (at 50.0 µM), 68.7%; in experiment [6] (setting [7]) it was 37%; in experiment [6] (setting [8]) it was 95% (active); in experiment [6] (at 50.0 µM), 77.9% (active).

Take `NCCCN(CCCN)CCCNCc1c2ccccc2c(CNCCCN(CCCN)CCCN)c2ccccc12`: the growth inhibition in experiment [1] (setting [7]) was 88% (active); in experiment [1] (setting [8]), 99% (active); in experiment [1] (at 50.0 µM) it was 90.6% (active); in experiment [2] (setting [7]), 62%; in experiment [2] (setting [8]), 99% (active); in experiment [2] (at 50.0 µM) it was 93% (active). Moreover, the growth inhibition is 67% in experiment [3] (setting [7]); 98% (active) in experiment [3] (setting [8]); 93.3% (active) in experiment [3] (at 50.0 µM); 36% in experiment [4] (setting [7]); 98% (active) in experiment [4] (setting [8]); 92.7% (active) in experiment [4] (at 50.0 µM). For the same compound, the growth inhibition in experiment [5] (setting [7]) was 89% (active); in experiment [5] (setting [8]), 99% (active); in experiment [5] (at 50.0 µM), 92.6% (active); in experiment [6] (setting [7]), 96% (active); in experiment [6] (setting [8]), 99% (active); in experiment [6] (at 50.0 µM), 91.1% (active).

Regarding `Cc1onc(-c2ccccc2)c1C(=O)N/N=C/c1cc(Cl)cc(Cl)c1O`, the growth inhibition in experiment [1] (setting [7]) is 92% (active); in experiment [1] (setting [8]) it was 95% (active); in experiment [1] (at 50.0 µM) it was 80.6% (active); in experiment [2] (setting [7]) it was 96% (active); in experiment [2] (setting [8]), 96% (active); in experiment [2] (at 50.0 µM), 88.5% (active). For the same compound, the growth inhibition in experiment [3] (setting [7]) is 93% (active); in experiment [3] (setting [8]) it was 98% (active); in experiment [3] (at 50.0 µM) it was 90.8% (active); in experiment [4] (setting [7]), 87% (active); in experiment [4] (setting [8]), 96% (active); in experiment [4] (at 50.0 µM), 84.5% (active). The growth inhibition was 94% (active) in experiment [5] (setting [7]); 63% in experiment [5] (setting [8]); 87.8% (active) in experiment [5] (at 50.0 µM); 96% (active) in experiment [6] (setting [7]); 94% (active) in experiment [6] (setting [8]); 85.2% (active) in experiment [6] (at 50.0 µM).

Regarding `NC(=S)N/N=C\c1nccc2c(N)cccc12`, the growth inhibition in experiment [1] (setting [7]) is 6%; in experiment [1] (setting [8]), 87% (active); in experiment [1] (at 50.0 µM) it was 61.4%; in experiment [2] (setting [7]) it was 35%; in experiment [2] (setting [8]), 89% (active); in experiment [2] (at 50.0 µM), 76.7% (active). The growth inhibition in experiment [3] (setting [7]) is 9%; in experiment [3] (setting [8]), 81% (active); in experiment [3] (at 50.0 µM), 74% (active); in experiment [4] (setting [7]), -12%; in experiment [4] (setting [8]) it was 81% (active); in experiment [4] (at 50.0 µM), 36.4%. Also, the growth inhibition in experiment [5] (setting [7]) is 0%; in experiment [5] (setting [8]), 85% (active); in experiment [5] (at 50.0 µM) it was 74.8% (active); in experiment [6] (setting [7]), 10%; in experiment [6] (setting [8]), 85% (active); in experiment [6] (at 50.0 µM), 67.5%.

As to `Oc1ccc(Cl)cc1C(c1cc(Cl)ccc1O)C(Cl)(Cl)Cl`, the growth inhibition in experiment [1] (setting [7]) was 99% (active); in experiment [1] (setting [8]), 99% (active); in experiment [1] (at 50.0 µM), 99.5% (active); in experiment [2] (setting [7]), 99% (active); in experiment [2] (setting [8]), 99% (active); in experiment [2] (at 50.0 µM), 99.6% (active). Further, the growth inhibition in experiment [3] (setting [7]) is 100% (active); in experiment [3] (setting [8]), 100% (active); in experiment [3] (at 50.0 µM) it was 99.4% (active); in experiment [4] (setting [7]), 99% (active); in experiment [4] (setting [8]), 99% (active); in experiment [4] (at 50.0 µM), 99.1% (active). For the same compound, the growth inhibition in experiment [5] (setting [7]) is 100% (active); in experiment [5] (setting [8]) it was 99% (active); in experiment [5] (at 50.0 µM), 99.5% (active); in experiment [6] (setting [7]) it was 99% (active); in experiment [6] (setting [8]) it was 99% (active); in experiment [6] (at 50.0 µM), 99.2% (active).

With `CC1(C)OC2C(COC(c3ccccc3)(c3ccccc3)c3ccccc3)OC(c3c[nH]c4c(N)ncnc34)C2O1` (stereo not given), the growth inhibition in experiment [1] (setting [7]) is 9%; in experiment [1] (setting [8]), 99% (active); in experiment [1] (at 50.0 µM), 98.9% (active); in experiment [2] (setting [7]) it was 40%; in experiment [2] (setting [8]) it was 99% (active); in experiment [2] (at 50.0 µM), 99.1% (active). Moreover, the growth inhibition in experiment [3] (setting [7]) is -6%; in experiment [3] (setting [8]) it was 99% (active); in experiment [3] (at 50.0 µM), 99.2% (active); in experiment [4] (setting [7]) it was -20%; in experiment [4] (setting [8]), 99% (active); in experiment [4] (at 50.0 µM), 97.7% (active). In addition, the growth inhibition in experiment [5] (setting [7]) is 10%; in experiment [5] (setting [8]), 99% (active); in experiment [5] (at 50.0 µM), 98.8% (active); in experiment [6] (setting [7]), 25%; in experiment [6] (setting [8]), 99% (active); in experiment [6] (at 50.0 µM) it was 98.7% (active).

The values above are taken from PubChem BioAssay (NCI).
